# Bioassay records: PubChem BioAssay, National Center for Advancing Translational Sciences (NCATS)
# A selection: hits, their analogues and other compounds. The true share with any hit is near 2%.
# aSyn rescue – rescues yeast growth from alpha-synuclein toxicity | Yeast expressing alpha-synuclein, growth rescue, BacTiter-Glo, 24 h | Potency, µM (top dose mostly 46.1 µM), without a hit: top-dose growth rescue (activation), usual class: activators | 370,000 compounds, 0.14% hits; further: % of control where 0% means no effect; nearly all actives have a fitted effect of over 65% in size
#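 Readout is rescue of growth in alpha-synuclein-expressing yeast, so inhibitors of toxicity appear as activators. Growth after 24 hr at 30 deg C in galactose medium is quantified by luminescence.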
# S-ASM inh – inhibitors of human secretory acid sphingomyelinase; placental ASM, HMU-PC fluorogenic substrate, 60 min; Potency, µM (series often up to 57.5 µM), without a hit: at the top dose activity change, negative = inhibition, most hits filed as inhibitors; 340,000 compounds, 0.006% hits
#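 Fluorogenic HMU-PC substrate (9 uM final) is turned over by placental ASM in 60 min at 37 C after a 10 min compound preincubation. Reaction ended by alkaline stop (pH 10), with fluorescence read at 386/447 nm.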
# Rango complex inh – Rango-importin beta binding inhibition. Q14974. AID 540263. Rango CFP/YFP FRET sensor + importin beta, 45 min. 340,000 compounds, 0.031% hits. Potency, µM (doses to about 92.2 µM), inactives show at the highest dose inhibition of complex formation; calls by dose curve;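 further: 0% = DMSO wells and 100% = buffer wells lacking importin beta; nearly all actives have a fitted effect of over 15% in size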
# Target sequence (Q14974 whole entry, looked up): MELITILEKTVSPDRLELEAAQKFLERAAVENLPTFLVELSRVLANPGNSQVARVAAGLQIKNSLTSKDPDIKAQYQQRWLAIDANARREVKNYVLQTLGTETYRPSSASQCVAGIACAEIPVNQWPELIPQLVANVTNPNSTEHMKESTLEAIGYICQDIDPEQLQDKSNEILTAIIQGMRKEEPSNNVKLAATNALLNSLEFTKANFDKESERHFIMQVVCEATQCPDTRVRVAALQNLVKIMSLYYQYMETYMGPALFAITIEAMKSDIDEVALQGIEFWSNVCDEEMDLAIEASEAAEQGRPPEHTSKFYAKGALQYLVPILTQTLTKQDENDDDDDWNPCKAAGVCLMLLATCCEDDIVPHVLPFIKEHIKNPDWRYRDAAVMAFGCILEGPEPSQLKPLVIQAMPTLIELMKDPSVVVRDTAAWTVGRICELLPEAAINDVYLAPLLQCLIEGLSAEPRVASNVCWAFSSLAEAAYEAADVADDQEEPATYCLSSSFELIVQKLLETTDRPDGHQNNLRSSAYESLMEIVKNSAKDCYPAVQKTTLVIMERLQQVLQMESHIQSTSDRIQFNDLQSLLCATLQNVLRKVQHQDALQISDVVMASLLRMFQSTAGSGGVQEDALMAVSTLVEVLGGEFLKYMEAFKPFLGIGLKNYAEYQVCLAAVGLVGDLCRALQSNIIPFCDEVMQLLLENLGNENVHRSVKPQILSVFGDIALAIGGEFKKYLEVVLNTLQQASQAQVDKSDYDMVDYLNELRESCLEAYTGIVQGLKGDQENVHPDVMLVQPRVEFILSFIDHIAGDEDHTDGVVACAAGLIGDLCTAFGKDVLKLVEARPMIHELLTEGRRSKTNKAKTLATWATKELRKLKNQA
#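 Inhibition scored from the CFP 486 nm/YFP 530 nm FRET ratio 45 min after adding 0.125 microM importin beta to 50 nM Rango biosensor preincubated 5 min with compound (room temperature, PBS with DTT, Tween-20, BSA). No-importin wells as positive control.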
# Rango release inh – prevents RanGTP from dissociating the Rango-importin beta complex. O95149+P62826. Biochemical FRET Rango-importin beta, RanGTP-induced dissociation. Potency, µM (highest dose often 46.1 µM), inactives show top-dose activity change, negative = inhibition. 340,000 compounds, 0.071% hits; calls by dose curve; further: % of control where 0% means no effect; nearly all actives have a fitted effect of over 45% in size
#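 Compounds sat 5 min at room temperature with 0.1 uM Rango biosensor plus 0.25 uM importin beta, then FRET pre-read. RanGTP-RCC1 (0.6 uM Ran, 2mM GTP, 0.2 uM RCC1) added for 45 min, and the CFP/YFP post-read measured blocked complex dissociation.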
# Abeta rescue – A-beta toxicity reversal in yeast; yeast expressing A-beta42, growth rescue, OD600, 48 h; response scale: 0% DMSO, 100% iron-clioquinol control; Potency, µM (top dose mostly 46.1 µM), usual class: activators; 410,000 compounds, 0.063% hits; further: nearly all actives have a fitted effect of over 55% in size
#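 Yeast growth medium received pinned compounds, then yeast cells expressing toxic A-beta were added; plates incubated at 30 C for 48 hr. Growth read as absorbance at 600 nm, normalized to DMSO and equimolar FeCl3 plus clioquinol controls.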
# TDP43 rescue – inhibitors of TDP-43 toxicity in yeast; TDP-43 expressing yeast growth rescue, BacTiter-Glo, 24 h; Potency, µM (highest dose often 46.1 µM), inactives show at the highest dose growth rescue (activation), usual class: activators; 410,000 compounds, 1.8% hits; AID 652104; further: % of control where 0% means no effect; nearly all actives have a fitted effect of over 50% in size
#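 Luminescence from BacTiter-Glo reports growth of TDP-43-expressing yeast after 24 hr at 30 deg C with compound. Cells were raffinose-pregrown to mid-log, then seeded in galactose medium at OD600=0.02.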
# An asterisk follows results filed as active; i = inactive; u = inconclusive; x = no result given; ! = a repeat was not active; [ ] = dose if it differs, or a comment. Unless noted, the call rests on the fitted dose curve; in most records, active means well fitted curve in the direction sought with a large enough effect; inconclusive means small, poorly fitted or top-dose-only effect, or another doubt; inactive means no such curve, though single readings can be large; an effect the other way counts as inactive or inconclusive. Potency means the concentration at half of the fitted maximal effect.
SMILES,aSyn rescue,S-ASM inh,Rango complex inh,Rango release inh,Abeta rescue,TDP43 rescue
CC1(C)c2[nH]c3ccccc3c2C[C@@H]2C(=O)N(Cc3ccccc3)C(=O)N21,x,-2%,u,21µM*,u,x
c1csc(-c2nnc(N3CCCCCC3)c3ccccc23)c1,0%,2%,0%,-5%,i,-21%
CCN(C(=O)CSc1ccc2ccccc2n1)C1CCCCC1,-13%,-4%,0%,3%,i,22µM*
O=C(c1cccc(Cl)c1)N(Cc1cccc(F)c1)C1CCS(=O)(=O)C1 (stereo not given),x,x,x,x,i,29%
Cc1ccc(NC(=O)N2CCCC(c3nc(-c4ccc(F)cc4)no3)C2)cc1 (stereo not given),6%,-8%,-1%,1%,i,35µM*
CCOC(=O)c1c(C)[nH]c(C)c1S(=O)(=O)N(C)CC(=O)NCc1ccc(Cl)cc1,x,x,x,x,i,-14%
O=C(c1cccc(Cl)c1)N1c2nc(-c3ccco3)nn2C2(CCCCC2)[C@@H]2CCCC[C@@H]21,x,x,x,x,i,8%
COCc1cc(C)nc2oc(C(=O)c3ccccc3)c(N)c12,25%,53%,u,u,i,13µM*
CC(C)NC(=O)N1CC(c2ccccc2)C(c2ccc(Cl)cc2)=N1 (stereo not given),4%,-11%,0%,12%,i,25%
CCOC(=O)n1c(=O)n(Cc2ccc(Cl)cc2Cl)c2ccccc21,19%,-9%,2%,-5%,i[9.22 µM],22µM*
CCOc1ccc(CCNC(=O)CCc2c(C)nc3c4c(C)cc(C)nc4nn3c2C)cc1,x,x,x,x,i,-28%
COc1ccc(NC(=O)c2c(NC(=O)C(F)(F)F)sc3c2CCCCC3)cc1,x,x,x,x,i,u
Cn1ncc(Cl)c1C(=O)N1CCN(c2ccccc2)CC1,-1%,4%,-3%,-4%,i,11%
FC(F)(F)c1ccccc1Cc1c(-c2cccc(Cl)c2)nc2ccc(Br)cn12,5%,x,x,x,i,18%
COc1ccccc1OCC(=O)NCc1nc(-c2ccc(Cl)cc2)no1,x,x,x,x,i,0%
COc1cc(N=Nc2ccc(Br)cc2)cc(C=O)c1O,-38%,x,x,x,i,13µM*
COc1cccc(/C=C/c2ccc3ccccc3[n+]2C)c1OC,-25%,x,x,x,x,x
COCCNc1ncnc2c1c(-c1ccccc1)cn2-c1cccc(Cl)c1,x,x,x,x,i,35µM*
c1cc(SC2CCCCC2)cc(-c2nc3cnccn3c2NC2CCCCC2)c1,-30%,i,u,u,i,22µM*
O=C(Cc1ccc(OCc2ccccc2)cc1)NO,4%,x,x,x,x,x
C=C1NN(Cc2ccccc2)C(=O)N1c1ccc(OC)cc1,6%,x,x,x,x,x
COc1cccc(CNC(=O)c2c(C)nn(-c3cccc(C)c3)c2-n2cccc2)c1,x,x,x,x,i,35µM*
CC1=CCC2C(=O)N(c3cccc(C(=O)NCc4ccccc4)c3)C(=O)C2C1 (stereo not given),5%,-1%,0%,3%,i,1%
CCOc1ccc(NC(=O)CSc2ncc3c(n2)-c2ccccc2N(Cc2ccccc2C)S3(=O)=O)cc1,x,x,x,x,i,20%
Cc1ccc(S(=O)(=O)NC2c3cccc4cccc(c34)C2Sc2nc(C)cc(C)n2)cc1 (stereo not given),1%,-4%,0%,3%,i,u
SMILES,aSyn rescue,S-ASM inh,Rango complex inh,Rango release inh,Abeta rescue,TDP43 rescue
COc1cc(C(=O)NCCc2csc(-c3ccc(Cl)cc3)n2)cc(OC)c1OC,x,x,x,x,i,22µM*
O=S(=O)(c1ccccc1F)N1CCC(Oc2ccc(-n3cnnn3)cc2)CC1,24%,0%,1%,-20%,u,13µM*
COc1cccc(-c2cnc3c(NC=O)cc(-c4cc(OC)c(OC)c(OC)c4)cn23)c1,-19%,x,x,x,i,u
CCOC(=O)c1cc(S(=O)(=O)N2CCN(c3ccccc3F)CC2)[nH]n1,x,x,x,x,i,u
O=C(CCCc1cccs1)Nc1nc2c(s1)CCCC2,-15%,-2%,-1%,-4%,u,13µM*
COc1ccc(C(C)C)cc1S(=O)(=O)NCCc1c(C)[nH]c2c(Cl)cccc12,x,x,x,x,i,6.3µM*
CCSc1nnc(NC(=O)c2ccccc2C)s1,-9%,-3%,0%,3%,i,11µM*
COc1ccc(Br)cc1CNC(=O)CCC(=O)N1CCSc2ccccc21,-1%,3%,2%,-14%,i,22µM*!
CCCCCCCCN(CCCCCCCC)c1ccc(/C=C/c2ccnc3ccccc23)cc1,-1%,x,x,x,x,x
Cc1cc(C)cc(NC(=O)C2CCN(c3nc4ccccc4nc3C(F)(F)F)CC2)c1,x,x,x,x,i,17%
COc1cccc(CNS(=O)(=O)c2cc(Br)ccc2Br)c1,u,x,x,x,i,18µM*
CC(C)C1C(=O)N(Cc2cn(CCC3OCCO3)nn2)CCS(=O)(=O)N1Cc1ccc(-c2ccccc2Cl)cc1 (stereo not given),u,x,x,x,i,35µM*
CN(C)c1nc(SCCOC(=O)Nc2ccccc2)nc(N(C)C)n1,1%,-10%,u,0%,i,3.2µM*
CCOC(=O)C1=NN(C(=O)c2ccc(OC)cc2)C(O)(c2ccc(Cl)cc2)C1 (stereo not given),u,-22%,u,4%,u,u
O=C(C1CC1)N1CCN(c2nc3ccccc3s2)CC1,12%,1%,-2%,6%,i,-8%
CC1=CC(c2ccccc2)NC(=S)N1 (stereo not given),-1%,6%,3%,3%,i,5%
COc1ccc(Cl)cc1-c1cc(C(=O)NCc2cccs2)[nH]n1,7%,x,x,x,i,11µM*
Brc1ccsc1/C=N/Nc1ccccc1,-2%,-4%,-3%,0%,i,10µM*
Cc1ccc(S(=O)(=O)c2nnn3c2nc(NCc2ccccc2Cl)c2sccc23)cc1,x,x,x,x,i,-11%
O=C(NCC1CCCO1)C(c1cccs1)N(Cc1ccccc1)C(=O)c1ccc(-c2ccccc2)[nH]1 (stereo not given),4%,-19%,-3%,-8%,i,16µM*
Nc1nc2[nH]c(=S)[nH]c2c(=O)[nH]1,0%,x,x,x,x,x
CCCC[C@@H]1Cc2[nH][nH]c(=O)c2[C@@H](c2ccc(Cl)cc2)O1,5%,x,x,x,i,0%
CCOC1=C2CN(S(=O)(=O)c3ccc(C)cc3)[C@H](c3cccc4ccccc34)C[C@H]2[C@H]2C(=O)N(c3ccccc3)C(=O)[C@H]2C1,14µM*,x,x,x,i,19%
N#Cc1c(-c2ccc(Cl)cc2)nc2n(c1=O)CCCS2,2%,5%,-1%,3%,i,11µM*
CC1(C)C(=O)C=CC(=O)C(C)(C)C(=O)C=CC(=O)C(C)(C)C2=CC=C(O2)C(C)(C)C(=O)C=CC1=O,8%,0%,0%,-19%,i,16µM*
Oc1ccc2ccccc2c1CNc1ccc(Br)cn1,1%,-18%,-2%,-20%,i,20µM*
COCc1cc(C)nc(SCC(=O)Oc2ccccc2)c1C#N,-1%,31%,u,u,i,11%
